Experimental findings from PubChem BioAssay (EPA / NIEHS) are described below.

Calls of active or inactive are those of the source. How the source made its calls: active means hit-call score of the fitted dose curve at least 0.9, where 1 is the maximum; inactive means score below 0.9.

The experiment can be described thus: CCTE_Shafer_MEA_acute_burst_duration_mean: CCTE's Neural Acute Assay for Mean Burst Duration, Shafer Lab (AID 2284014). On the procedure:
CCTE_Shafer_MEA_acute assay is conducted using Axion Biosystems 48 well microelectrode array (MEA) plates and Maestro recording system. Each well of the MEA plate contains a grid of 16 microelectrodes embedded in the culture surface. Electrically active cells, such as neurons, can be cultured over the electrodes, and electrical activity in these cells can be recorded extracellularly. The spontaneous firing of neurons is captured from each electrode on a microsecond timescale providing both temporally and spatially precise data. […] The CCTE_Shafer_MEA_acute assay uses primary cultures of rat cortical neurons. As these cultures mature over time, neural networks develop functional activity and form cohesive networks in which electrical activity can be highly coordinated. Baseline 40-minute recordings are made on days post-plating 13 or 15, followed by a secondary 40-minute recording after chemical exposure.CCTE_Shafer_MEA_acute_burst_duration_mean is a component of the CCTE_Shafer_MEA_acute assay. It measures the average time from the first spike (action potential firing) to the last spike in a single-electrode burst (temporally-clustered group of spikes) during a recording in a microelectrode array (MEA) using Axion Biosystems Maestro 768 channel amplifier with the AxIS adaptive spike detector. The recordings before and after chemical treatment are used to calculate a percent change in the mean burst duration in each well.Data from the assay component CCTE_Shafer_MEA_acute_burst_duration_mean was analyzed into 1 assay endpoint. This assay endpoint, CCTE_Shafer_MEA_acute_burst_duration_mean, was analyzed in the negative analysis fitting direction relative to DMSO as the negative control and baseline of activity. Using a type of functional reporter, gain or loss-of-signal activity can be used to understand electrical activity.
Spontaneous activity in the cortical cultures was recorded using an Axion Biosystems Maestro 768 channel amplifier and Axion Integrated Studios (AxIS) v1.8 (or later) software. The amplifier recorded from all channels simultaneously (gain = 1200 x; sampling rate = 12.5 kHz/channel): raw signals were filtered with a Butterworth band-pass filter (300-5000 Hz), which filters out slower local field potentials leaving only fast potentials, i.e., "spikes", arising from extracellular currents associated with action potentials (Pine 2006; Wheeler and Nam 2011). On-line spike detection of filtered signals was conducted with the AxIS adaptive spike detector, using a threshold of 8x the root mean squared (rms) noise on each channel. Any electrodes with rms noise levels greater than 5 uV were grounded (e.g., no data were recorded). Once grounded, an electrode was grounded for the duration of the experiment. All recordings were conducted at 37 C. Wells were deemed usable if on the day of the exposure >/= 10 electrodes were active (defined as >/= 5 spikes/min). On DIV 13 or 15, a minimum of three wells from one cortical culture preparation were treated with each compound (0.03-40 uM). Prior to recording baseline activity, each mwMEA plate was placed in the Maestro at 37 C and allowed to sit for 20 min while firing rates stabilized. Baseline activity (40 min) was recorded before the addition of each compound. An additional 40 min of spontaneous activity was recorded in the presence of each compound. Changes in network parameters relative to baseline were assessed following compound treatment.
`CC(=O)c1ccc(C)cc1`: the compound was classed as inactive. The entry for `CCn1cc(C(=O)O)c(=O)c2ccc(C)nc21` is “inactive”; for `CC(C)(CO)CO` it is “inactive”. The entry for `CC(C)CCCC(C)(C)O` is “inactive”; for `CC/C(=C(\c1ccccc1)c1ccc(OCCN(C)C)cc1)c1ccccc1` it is “inactive”. To `N[C@@H](CCC(=O)O)C(=O)O` belongs “inactive”; to `c1ccc(OCCOc2ccccc2)cc1`, “inactive”.

For the compound `O=C(c1ccc(OCCN2CCCCC2)cc1)c1c(-c2ccc(O)cc2)sc2cc(O)ccc12`, the call was inactive. On to `CCCCOCCOCCO`, for which the outcome was inactive. The entry for `CCCCN(CCO)CCO` is “inactive”. The entry for `CCCO[Si](OCCC)(OCCC)OCCC` is “inactive”.
